Reference: PubChem BioAssay (NCI)
The panel holds about 83,000 compounds, 20% with a hit somewhere; the sample as a whole holds those more often.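 Step 1: grow cells in 96-well plates. Step 2: add test compound at a single concentration. Step 3: incubate 48 h. Step 4: record percent growth.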 Values without a mark were called inactive. Active and inactive are the calls of the source. Rule for the calls: active = growth percent below 10; inactive = the rest.

Assays:
Assay in all cases: NCI-60 one-dose screen, 48 h (100 = growth as untreated, 0 = no growth, -100 = all killed)
Settings in all cases: 10 µM unless noted
T-47D breast = system: T-47D breast
BT-549 breast = system: BT-549 breast
MDA-MB-435 melanoma = system: MDA-MB-435 melanoma
SW-620 colon = system: SW-620 colon
MCF7 breast = system: MCF7 breast
HCT-116 colon = system: HCT-116 colon
HCC-2998 colon = system: HCC-2998 colon
KM12 colon = system: KM12 colon

| Structure (SMILES) | growth (T-47D breast) | growth (BT-549 breast) | growth (MDA-MB-435 melanoma) | growth (SW-620 colon) | growth (MCF7 breast) | growth (HCT-116 colon) | growth (HCC-2998 colon) | growth (KM12 colon) |
| --- | --- | --- | --- | --- | --- | --- | --- | --- |
| Nc1c(C(=O)Nc2cccc(Cl)c2)sc2nc3c(cc12)C(O)CCC3 (stereo not drawn) | 52.3% | 56% | -37.5% (active) | 43.9% | 17.8% | 19.1% | 24.9% | 26.9% |
| N#Cc1ncc(-c2ccc(C(F)(F)F)cc2)c(NC2CCCCCC2)n1 | 7.65% (active) | 49.5% | 8.67% (active) | 19.9% | 14% | 15.6% | 73.2% | 22.3% |
| O=C(/C=C/c1cccc(Nc2ccnc3cc(Cl)ccc23)c1)c1ccc(Cl)cc1 | 39.8% | 54.3% | 56.9% | 24.7% | 27.6% | 14.2% | 71.4% | 62.6% |
| COc1ccc(C(=O)/C=C/c2ccc(C)cc2)cc1OC | 59.3% | 89.8% | 97.1% | 24.7% | 35.5% | 30.1% | 90.1% | 20.1% |
| CCOC(=O)c1sc(NC(=O)COc2cccc(/C=C3\CCc4cc(OC)ccc4C3=O)c2)nc1C | 84.8% | -23.3% (active) | 8.01% (active) | 36.4% | 18.9% | 46.5% | 32.3% | 34.7% |
| COCCCNS(=O)(=O)c1ncnc2nc[nH]c12 | 105% | 123% | 107% | 101% | 112% | 93.5% | 102% | 95.7% |
| N[C@H](CS)C(=O)O | 103% | 98.3% | 104% | 106% | 87.9% | 112% | 112% | 109% |
| COc1cc(/C=C2\CN(C)CC3=C2Nc2nc(SC)[nH]c(=O)c2C3c2cc(OC)c(OC)c(OC)c2)cc(OC)c1OC (stereo not drawn) | 85.4% | 54.9% | 2.77% (active) | 11.7% | 33.5% | -46.3% (active) | 49.9% | 37.2% |
| Nc1ccc(Oc2c(F)c(F)c(Oc3ccc(N)cc3)c(F)c2F)cc1 | 91.8% | 108% | 104% | 102% | 129% | 81.5% | 73.1% | 110% |
| COc1cc(/C=N/NC(=O)c2ccc(C(F)(F)F)nc2Nc2ccc(Cl)cc2C)ccc1O | 33.7% | 16% | 39.2% | 26.2% | 27.8% | 11.3% | 42.8% | 24.5% |
| O=C(CNC(=O)c1cccc2ccccc12)Nc1ccccc1Oc1cccc(O)c1 | 42.3% [5 µM] | 18.7% [5 µM] | -48% [5 µM] (active) | 20.3% [5 µM] | 20.5% [5 µM] | 8.18% [5 µM] (active) | 58.3% [5 µM] | 22.8% [5 µM] |
| CNNc1ncnc2c1cnn2-c1ccc(S(N)(=O)=O)cc1 | 98.2% | 109% | 114% | 98.6% | 104% | 100% | 99.3% | 91.9% |
| O=C1Nc2ccc(Cl)cc2/C1=C/c1cccs1 | 16.9% | 95.4% | 105% | 103% | 44.6% | 99.2% | 77.6% | 86.8% |
| N#Cc1c(-c2ccccc2)cc(-c2ccccc2)n(CC(=O)O)c1=O | 45.3% | 25.8% | -10.6% (active) | 32.8% | 34.8% | 39.2% | 82.4% | 41.3% |
| Cc1cc(C)c2c(N)c3cccc(C)c3nc2n1 | -3.39% (active) | 0.0119% (active) | 2.84% (active) | -1.92% (active) | 6.02% (active) | -39.4% (active) | -38.7% (active) | 6.37% (active) |
| c1ccc2c(-c3nc4ccccc4[nH]3)cccc2c1 | 36% | 24.3% | -19% (active) | 16.8% | 17.2% | 16.7% | 57.5% | 21.8% |

| Structure (SMILES) | growth (T-47D breast) | growth (BT-549 breast) | growth (MDA-MB-435 melanoma) | growth (SW-620 colon) | growth (MCF7 breast) | growth (HCT-116 colon) | growth (HCC-2998 colon) | growth (KM12 colon) |
| --- | --- | --- | --- | --- | --- | --- | --- | --- |
| Cc1ccc(/C=C(/C#N)n2nnc3ncccc32)cc1 | 5.39% (active) | 11.3% | -52.9% (active) | 9.59% (active) | 14.5% | 4.5% (active) | 15.7% | 24.6% |
| N/C(=N\c1nc2ccccc2s1)NC(=O)Nc1ccccc1Cl | 37% | 18.6% | -31.8% (active) | 27.7% | 21.1% | 13% | 14.2% | 12.7% |
| Cc1cccc2nnc(-c3ccccc3)n12 | 115% | 98.9% | 112% | 112% | 97% | 104% | 102% | 108% |
| C(=C1c2ccccc2-c2ccccc21)c1ccncc1 | 72.2% | 38.6% | -21.7% (active) | 17.1% | 18.8% | 16.4% | 66.6% | 18.5% |
| COc1cc(OC)c2c(c1Cl)O[C@]1(C2=O)C(OCc2ccccc2)=CC(=O)C[C@H]1C | 8.09% (active) | 24.2% | -44.5% (active) | 19.8% | 12.7% | 7.75% (active) | -5.11% (active) | 7.93% (active) |
| N#Cc1c(-c2ccc(F)cc2)n2c(nc1=O)SC(=O)C2=O | 114% | 99.1% | 96.5% | 103% | 89.4% | 102% | 102% | 104% |
| O=C1c2cccc(NCCN=Cc3ccccc3O)c2C(=O)c2c(NCCN=Cc3ccccc3O)cccc21 | 18% | 49% | 24.7% | 0.678% (active) | 3.69% (active) | 7.91% (active) | 2.57% (active) | 6.07% (active) |
| CC[N+](CCCCCCCCCC[N+](CC)(c1ccccn1)c1ccccn1)(c1ccccn1)c1ccccn1 | 13.8% | 19.1% | -15.1% (active) | 10.1% | 7.81% (active) | 9.06% (active) | 13.3% | 5.01% (active) |
| COc1cnc2c(c1)C(=O)c1c-2n(CCCN2CCOCC2)c(=O)c2cc(F)ccc12 | -16% (active) | 13.3% | -14.2% (active) | 6.66% (active) | 1.93% (active) | -77.1% (active) | 13.2% | -14.4% (active) |
| C[C@@H]1[C@H]2[C@H](C=C3[C@@H]4CC[C@H]5Cc6nc7c(nc6C[C@]5(C)[C@H]4C[C@@H](O)[C@@]32C)C[C@@H]2CC[C@H]3C4=C[C@@H]5O[C@@]6(CC[C@](C)(CO)O6)[C@@H](C)[C@@]5(O)[C@@]4(C)[C@H](O)C[C@@H]3[C@@]2(C)C7)O[C@]12CCC(C)(C)O2 | 7.03% (active) | 3.41% (active) | 51.8% | 8.02% (active) | 15.5% | 9.68% (active) | 66.5% | 28.7% |
| CC[C@H]1CN2CCc3cc(OC)c(OC)cc3C2C[C@@H]1CC1NCCc2cc(OC)c(OC)cc21 (stereo partly drawn) | -15.1% (active) | -11% (active) | -71.2% (active) | -20.3% (active) | -2.18% (active) | -22.9% (active) | -47.8% (active) | -37.2% (active) |
| CN(C)c1ncnc2c1ncn2C1CCCCO1 (stereo not drawn) | 105% | 101% | 111% | 106% | 96.6% | 104% | 96.7% | 112% |
| Cc1ccc(/C=C/C(=O)c2ccc(F)cc2)s1 | 62.9% | 76.7% | 52.1% | 30.4% | 35.9% | 25.8% | 88% | 67.3% |
| COc1cc(/C=N/NC(=O)c2ccc(C(F)(F)F)nc2Nc2cc(Cl)ccc2C)cc(OC)c1OC | 84.7% | 99.6% | 97.7% | 97% | 104% | 99% | 104% | 108% |
| Cc1cc(C)nc(NS(=O)(=O)c2ccc(Nc3nc4nc(SCc5ccccc5)nc(-c5ccc(O)cc5)c4c(=O)[nH]3)cc2)n1 | 79.1% | 107% | 94.9% | 101% | 104% | 103% | 100% | 107% |
